Data taken from PubChem BioAssay AID1159580 (chemical genetic matrix, 2015).
In all, about 5,500 compounds went through this assay and about 2,000 (36%) were called active. Roughly 18% stayed inconclusive and do not appear here. Rule as the data show it: active = normalized growth mostly below about 0.91 (no sharp cut-off); inconclusive = no clear call, values can overlap the other calls; inactive = mostly above about 0.92. This is one part of the list.

Assay: chemical genetic growth profiling, strain panel (AID 1159580);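 also: tested at 20 µM; growth read once vehicle control cultures reached saturation at 30 °C; 1 = growth at the plate median or of vehicle wells; lower values mean less growth of the strain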
Settings: growth OD

Measured: normalized growth

O=c1cc(-c2ccc(O)cc2)oc2cc(O[C@@H]3O[C@H](CO)[C@@H](O)[C@H](O)[C@H]3O[C@@H]3OC[C@](O)(CO)[C@H]3O)cc(O)c12
inactive: S. cerevisiae deletion strains, locus YJR075W, strain HOC1, hits give low values 1.04 | S. cerevisiae deletion strains, locus YKL009W, strain mrt4, hits give low values 0.986 | S. cerevisiae deletion strains, locus YKL068W, hits give low values 0.991 | S. cerevisiae deletion strains, locus YKL085W, strain MDH1 (second series), hits give low values 0.999 | S. cerevisiae deletion strains, locus YKL085W, strain MDH1, hits give low values 0.999 | S. cerevisiae deletion strains, locus YKL160W, strain elf1, hits give low values 1.01 | S. cerevisiae deletion strains, locus YKL190W, strain CNB1, hits give low values 0.994 | S. cerevisiae deletion strains, locus YKR001C, strain vps1, hits give low values 0.987 | S. cerevisiae deletion strains, locus YKR026C, strain gcn3, hits give low values 0.991 | S. cerevisiae deletion strains, locus YKR091W, strain srl3, hits give low values 1.01 | S. cerevisiae deletion strains, locus YLL001W, strain dnm1, hits give low values 0.993 | S. cerevisiae deletion strains, locus YLL026W, hits give low values 0.995 | S. cerevisiae deletion strains, locus YLL041C, strain sdh2, hits give low values 1 | S. cerevisiae deletion strains, locus YLR027C, strain aat2, hits give low values 1.01 | S. cerevisiae deletion strains, locus YLR039C, strain RIC1, hits give low values 1.11 | S. cerevisiae deletion strains, locus YLR058C, strain SHM2, hits give low values 1.02 | S. cerevisiae deletion strains, locus YLR102C, strain apc9, hits give low values 0.989 | S. cerevisiae deletion strains, locus YLR113W, strain HOG1, hits give low values 1.03 | S. cerevisiae deletion strains, locus YLR221C, strain rsa3, hits give low values 1.01 | S. cerevisiae deletion strains, locus YLR258W, strain gsy2, hits give low values 0.997 | S. cerevisiae deletion strains, locus YLR262C, strain YPT6 (second series), hits give low values 0.999 | S. cerevisiae deletion strains, locus YLR262C, strain YPT6, hits give low values 1.16 | S. cerevisiae deletion strains, locus YLR268W, strain sec22, hits give low values 0.983 | S. cerevisiae deletion strains, locus YLR320W, strain mms22, hits give low values 1.02 | S. cerevisiae deletion strains, locus YLR330W, strain CHS5, hits give low values 1.04 | S. cerevisiae deletion strains, locus YLR342W, strain FKS1 (second series), hits give low values 0.994 | S. cerevisiae deletion strains, locus YLR342W, strain FKS1, hits give low values 1.01 | S. cerevisiae deletion strains, locus YLR357W, strain rsc2, hits give low values 0.979 | S. cerevisiae deletion strains, locus YLR370C, strain arc18, hits give low values 1 | S. cerevisiae deletion strains, locus YLR371W, strain rom2, hits give low values 0.985 | S. cerevisiae deletion strains, locus YLR384C, strain iki3, hits give low values 0.999 | S. cerevisiae deletion strains, locus YLR418C, strain cdc73, hits give low values 1.06 | S. cerevisiae deletion strains, locus YML016C, strain PPZ1, hits give low values 1.01 | S. cerevisiae deletion strains, locus YML032C, strain rad52, hits give low values 1 | S. cerevisiae deletion strains, locus YML120C, strain ndi1, hits give low values 1.02 | S. cerevisiae deletion strains, locus YML124C, strain tub3, hits give low values 0.991 | S. cerevisiae deletion strains, locus YMR058W, strain fet3, hits give low values 1.01 | S. cerevisiae deletion strains, locus YMR078C, strain ctf18, hits give low values 0.963 | S. cerevisiae deletion strains, locus YMR125W, strain sto1, hits give low values 0.992 | S. cerevisiae deletion strains, locus YMR129W, hits give low values 1.01 | S. cerevisiae deletion strains, locus YMR205C, strain PFK2, hits give low values 1.01 | S. cerevisiae deletion strains, locus YMR223W, strain ubp8, hits give low values 1.02 | S. cerevisiae deletion strains, locus YMR231W, strain pep5, hits give low values 0.997 | S. cerevisiae deletion strains, locus YMR263W, strain SAP30, hits give low values 1.02 | S. cerevisiae deletion strains, locus YMR307W, strain GAS1, hits give low values 1.04 | S. cerevisiae deletion strains, locus YNL067W, strain RPL9B, hits give low values 1.02 | S. cerevisiae deletion strains, locus YNL071W, strain lat1, hits give low values 1.02 | S. cerevisiae deletion strains, locus YNL153C, strain GIM3, hits give low values 1 | S. cerevisiae deletion strains, locus YNL183C, strain NPR1, hits give low values 0.979 | S. cerevisiae deletion strains, locus YNL209W, strain ssb2, hits give low values 1.01 | S. cerevisiae deletion strains, locus YNL233W, strain BNI4, hits give low values 1.02 | S. cerevisiae deletion strains, locus YNL248C, strain rpa49, hits give low values 1 | S. cerevisiae deletion strains, locus YNL250W, strain rad50, hits give low values 1 | S. cerevisiae deletion strains, locus YNL271C, strain bni1, hits give low values 1.01 | S. cerevisiae deletion strains, locus YNL298W, strain CLA4, hits give low values 0.994 | S. cerevisiae deletion strains, locus YNL307C, strain MCK1, hits give low values 0.977 | S. cerevisiae deletion strains, locus YNL322C, strain KRE1 (second series), hits give low values 0.994 | S. cerevisiae deletion strains, locus YNL322C, strain KRE1, hits give low values 1.01 | S. cerevisiae deletion strains, locus YNR049C, strain mso1, hits give low values 0.998 | S. cerevisiae deletion strains, locus YNR052C, strain pop2, hits give low values 1 | S. cerevisiae deletion strains, locus YOL012C, strain htz1 0.956 | S. cerevisiae deletion strains, locus YOL147C, strain pex11, hits give low values 0.996 | S. cerevisiae deletion strains, locus YOR001W, strain rrp6, hits give low values 1.01 | S. cerevisiae deletion strains, locus YOR061W, strain CKA2, hits give low values 1.02 | S. cerevisiae deletion strains, locus YOR069W, strain VPS5, hits give low values 1 | S. cerevisiae deletion strains, locus YOR070C, strain gyp1, hits give low values 1 | S. cerevisiae deletion strains, locus YOR080W, strain dia2, hits give low values 1 | S. cerevisiae deletion strains, locus YOR083W, strain WHI5, hits give low values 1.02 | S. cerevisiae deletion strains, locus YOR106W, strain vam3, hits give low values 1.02 | S. cerevisiae deletion strains, locus YOR136W, strain idh2, hits give low values 0.974 | S. cerevisiae deletion strains, locus YOR144C, strain elg1, hits give low values 0.989 | S. cerevisiae deletion strains, locus YOR184W, strain ser1, hits give low values 1.04 | S. cerevisiae deletion strains, locus YOR231W, strain MKK1, hits give low values 1.07 | S. cerevisiae deletion strains, locus YOR265W, strain rbl2, hits give low values 1.01 | S. cerevisiae deletion strains, locus YOR270C, strain vph1, hits give low values 1.02 | S. cerevisiae deletion strains, locus YOR290C, strain snf2, hits give low values 0.998 | S. cerevisiae deletion strains, locus YOR316C, strain cot1, hits give low values 0.992 | S. cerevisiae deletion strains, locus YPL051W, strain arl3, hits give low values 1 | S. cerevisiae deletion strains, locus YPL055C, strain LGE1, hits give low values 1.04 | S. cerevisiae deletion strains, locus YPL078C, strain atp4, hits give low values 0.999 | S. cerevisiae deletion strains, locus YPL106C, strain sse1, hits give low values 0.997 | S. cerevisiae deletion strains, locus YPL240C, strain hsp82, hits give low values 1 | S. cerevisiae deletion strains, locus YPL241C, strain CIN2, hits give low values 1.01 | S. cerevisiae deletion strains, locus YPL256C, strain CLN2, hits give low values 0.995 | S. cerevisiae deletion strains, locus YPR119W, strain clb2, hits give low values 0.984 | S. cerevisiae deletion strains, locus YPR141C, strain kar3, hits give low values 0.999 | S. cerevisiae deletion strains, locus YPR163C, strain tif3, hits give low values 0.979 | S. cerevisiae deletion strains, locus YPR167C, strain met16, hits give low values 0.981 | S. cerevisiae deletion strains, strain wtn01, hits give low values 0.99 | S. cerevisiae strains, strain wild type, hits give low values 1.01
